Screens deposited in PubChem by National Center for Advancing Translational Sciences (NCATS).
TRHR PAM – allosteric enhancers of human TRH receptor; TRHR cells, fluo-8 calcium fluorescence, EC20 TRH enhancement; 360,000 compounds, 0.66% hits; AID 493056; P34981; enhancement, % at 2 µM; in the data active means enhancement above about 30%; further: 0% is about no effect
Target sequence (P34981 whole entry, looked up): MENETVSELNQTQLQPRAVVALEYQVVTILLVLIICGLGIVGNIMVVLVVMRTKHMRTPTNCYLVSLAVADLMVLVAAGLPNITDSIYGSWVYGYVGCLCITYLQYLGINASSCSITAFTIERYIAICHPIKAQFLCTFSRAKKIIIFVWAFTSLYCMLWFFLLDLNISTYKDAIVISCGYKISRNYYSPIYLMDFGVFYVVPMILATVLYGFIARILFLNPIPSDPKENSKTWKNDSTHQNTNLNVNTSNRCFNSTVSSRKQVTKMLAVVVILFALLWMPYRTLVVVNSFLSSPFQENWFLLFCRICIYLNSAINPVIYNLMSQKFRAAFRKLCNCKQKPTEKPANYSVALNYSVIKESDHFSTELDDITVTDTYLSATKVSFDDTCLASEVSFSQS
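TRHR-expressing cells loaded with fluo-8 calcium dye were read kinetically (ex 480/em 530) during compound addition, then stimulated with an EC20 of TRH (10 nM final). Enhancement of the Gq-mediated intracellular calcium response was scored.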
D1 potentiator – enhances dopamine response at the human D1 receptor; HEK293 TREx D1 cells, calcium flux, dopamine EC20 potentiation; AID 504651; potentiation, % at 10 µM; 360,000 compounds, 0.036% hits; P21728; in the data active means potentiation above about 30%; further: 0% is about no effect
D1 ag – activates the human D1 dopamine receptor | activation, % at 2 µM | 360,000 compounds, 1% hits | P21728 | HEK293 T-REx D1 cells, calcium flux, agonist mode; further: 0% is about no effect
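Agonism was scored from calcium flux recorded over 180 s (1 read/s) after pintool compound addition, following a 10-cycle baseline. Cells were inducible force-coupled HEK293 TREx D1, plated overnight at 30 C and loaded with no-wash calcium dye.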
TRHR agonist – agonists of human TRH receptor. P34981. 360,000 compounds, 0.18% hits. activation, % at 2 µM. TRHR cells, calcium flux fluo-8, FDSS agonist mode; further: 0% is about no effect
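TRHR-expressing cells loaded with fluo-8 calcium dye; 23 nL library compound pin-transferred, kinetic FDSS fluorescence (Ex 480/Em 530) recorded about 180 s for agonist-induced calcium release, before a 10 nM TRH EC20 addition for potentiator mode.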
D1 antagonist – antagonists of human D1 dopamine receptor; HEK293 TREx D1 cells, calcium flux, dopamine EC80; hits give low values; activity change, negative = inhibition, % at 10 µM; 360,000 compounds, 3.2% hits; P21728; in the data active means activity change below about -30%; further: on the % scale 0 is the no-effect control and ±100 the full control effect
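Inducible Hek293 Trex D1 cells (tetracycline, overnight, 30 C). Calcium dye 30–90 min RT. Antagonist mode: EC80 dopamine added after 180 s compound read.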
* marks the source's active call; other numbers are inactive results; / = no result given; ! = not active in a repeat. Only some compounds are listed: those with a hit (about 4.7% of all), similar ones and a draw of the others. Unless noted, no stated cut-off is given here; in the data, active means activation above about 30%; inactive means the rest.

SMILES | TRHR PAM | D1 potentiator | D1 ag | TRHR agonist | D1 antagonist
O=C(CN1C(=O)NC2(CCCCC2)C1=O)Nc1cc(C(F)(F)F)ccc1N1CCOCC1 | 6 | -3 | 3 | 2 | 2
O=C(Nc1ccccc1N1CCOCC1)c1cc(Br)c(Br)s1 | -1 | 3 | 3 | 0 | -31*
CCOC(=O)N1CCC(NC(=O)c2cc3c(-c4cccc(OC)c4)nn(C)c3s2)CC1 | 2 | -1 | 3 | -1 | -43*
CCOC(=O)c1ccc(NC(=O)Cn2c(=O)cc(C(F)(F)F)c3c(C)nn(C)c32)cc1 | 4 | -3 | 0 | 0 | 4
Cc1ccc(C(=O)Nc2ccc(N3CCN(C(=O)c4ccco4)CC3)cc2)cc1 | -10 | 2 | 2 | -1 | -9
COc1ccccc1C1C=C(c2ccc(F)cc2)Nc2nc(-c3ccc(Cl)cc3)nn21 (stereo unspecified) | 6 | 3 | 5 | 1 | 12
O=C(COC(=O)Cc1c(F)cccc1Cl)NCCC1=CCCCC1 | -2 | -11 | 20 | 4 | 6
COc1ccc(S(=O)(=O)N(C)c2c(C)n(C)n(-c3ccccc3)c2=O)cc1OC | 5 | 0 | 2 | -1 | 4
Cc1ccc(C)c(S(=O)(=O)N2CCN(C(=O)CSc3ccccc3)CC2)c1 | 3 | -4 | -1 | 1 | -41*
Cc1cc2ncc(-c3cccs3)nc2cc1C | 31* | -3 | 0 | 0 | -6
CCCc1ccc(C(C)NC(=S)NCc2ccc(F)cc2)cc1 (stereo unspecified) | -3 | -5 | 80* | 9 | -1
COc1ccc(C(=O)N(Cc2ccco2)Cc2ccccc2F)cc1Cl | -4 | 6 | 10 | 2 | -12
CSc1cccc(NC(=O)Nc2ccc(Cl)cc2)c1 | -1 | -9 | 13 | 1 | -33*
O=S(=O)(NCc1cccc(C(F)(F)F)c1)NCc1ccccc1F | -4 | -3 | 2 | -1 | -6
CN(C(=O)CSc1nnc(-c2ccco2)n1Cc1ccccc1)C1CCS(=O)(=O)C1 (stereo unspecified) | 1 | 11 | 1 | 0 | -37*
CCn1cc(C(=O)NCc2ccccc2OC)c(=O)c2cc(S(=O)(=O)N3CCCCC3)ccc21 | 25 | 5 | 4 | -1 | 9
O=C(CNC(=O)c1ccccc1)OC1CCCCC1 | 33* | -6 | 0 | -1 | -18
O=C(CSc1ccccc1C(=O)N1CCN(c2ccccc2)CC1)N1CCCC1 | 3 | -10 | 0 | 0 | -44*
C/C=C/c1ccc(OCCOCCNCc2ccccc2)c(OC)c1 | 6 | -5 | 15 | 0 | -24
CC(C)NC(=S)N1CCC(Cc2ccccc2)CC1 | 7 | -5 | -1 | 0 | -2
COCCNC(=O)Cn1cc(/C=C(\C#N)C(=O)NC2CCCC2)c2ccccc21 | -17 | 33* | 1 | 0 | -4
O=C(Cc1cccc(C(F)(F)F)c1)Nc1ccc(S(=O)(=O)N2CCCC2)cc1 | -7 | -3 | 3 | 1 | 15
C=CC(=O)NCC1OCCc2ccccc21 (stereo unspecified) | 2 | 1 | 1 | 0 | 4
CN1C[C@H](C(=O)N[C@]2(C)O[C@@]3(O)[C@@H]4CCCN4C(=O)[C@H](Cc4ccccc4)N3C2=O)CC2c3cccc4[nH]cc(c34)C[C@H]21 (stereo partly specified) | 5 | -7 | 1 | -1 | -62*
O=C(C1=NN(c2ccccc2)C2C(=O)N(c3ccc(Cl)cc3)C(=O)C12)c1ccccc1 (stereo unspecified) | -8 | 7 | 192* | 0 | -14
SMILES | TRHR PAM | D1 potentiator | D1 ag | TRHR agonist | D1 antagonist
COc1ccc(C2(CNC(C)=O)CCOCC2)cc1OC | 2 | / | 2 | 0 | -35*
Cc1ccc(C(=O)NNC(=S)Nc2cccc3ccccc23)s1 | -2 | -18 | 3 | 0 | -37*
O=C1CCC/C1=C\Nc1ccc(Cl)c([N+](=O)[O-])c1 | 0 | -2 | 9 | 0 | -40*
COC(=O)c1ccc(COc2ccccc2/C=N/NS(=O)(=O)c2ccccc2)cc1 | -2 | -8 | 2 | -1 | -51*
CCOC(=O)Cc1ccc(NC(=O)NCc2ccc3c(c2)CCN3C(=O)CC)cc1 | 3 | 0 | 1 | -1 | 5
CCOC(=O)c1cc2sccc2n1CC(=O)OC | -2 | -1 | 0 | -1 | -10
O=C(CCN1CCN(c2ccccc2)CC1)Nc1ccc(OCc2ccccc2)cc1 | 4 | -7 | 1 | 0 | 1
Cc1nc2ccc(S(=O)(=O)NC(C(=O)Nc3nc4ccc(Cl)cc4s3)C(C)C)cc2s1 (stereo unspecified) | 4 | / | 2 | 0 | -41*
O=C(Cn1cnc2c(cnn2-c2ccc(Cl)cc2)c1=O)N1CCN(c2ccccc2)CC1 | 30 | -8 | 2 | 0 | -32*
COc1ccc(-c2cc(C(=O)OCC(=O)Nc3ccc4c(c3)OCO4)c3ccccc3n2)cc1 | -5 | -8 | 2 | 1 | -14
Cc1ccccc1NC(=O)c1c(NC(=O)C(F)(F)F)sc2c1CCCCC2 | 12 | -1 | 35* | 3 | -21
O=S(=O)(c1ccc2c(c1)OCCO2)N1CCN(S(=O)(=O)c2ccccc2Cl)CC1 | 1 | -3 | 3 | 0 | -12
CC(=O)c1cc(C(=O)N2CCCC(C(=O)c3ccc(Cl)cc3)C2)cs1 (stereo unspecified) | -3 | 2 | 5 | 0 | -33*
CN(C)c1ccc(CNC(=O)CN(C)S(=O)(=O)c2cccc3cccnc23)cc1 | 7 | / | 0 | 1 | -66*
Cc1cccc(-n2c3nc(=O)[nH]c(=O)c-3cc3ccc(Cl)cc32)c1C | -9 | 5 | 3 | 4 | 4
COc1ccccc1NC(=O)CCS(=O)(=O)c1ccc2nc(C)sc2c1 | 1 | 0 | 4 | 1 | 12
COc1cccc(OCC(O)CN2CCC(Cc3ccccc3)CC2)c1 (stereo unspecified) | -2 | -6 | 20 | 0 | -31*
CCOc1ccccc1CNCCN1CCOCC1 | 0 | -3 | 2 | 1 | 6
CC(NC(=O)c1cc(-c2ccncc2)nc2ccc(Cl)cc12)C1CCCO1 (stereo unspecified) | -5 | -1 | 0 | 0 | 4
O=C(NCCc1ccccc1)c1cc(S(=O)(=O)N2CCCC2)ccc1F | 1 | 3 | 4 | 0 | -7
CC(C)c1onc(C(=O)NCc2ccccn2)c1[N+](=O)[O-] | 31* | 0 | 0 | 0 | -6
OCC1(CCCc2ccccc2)CCN(Cc2cc(F)ccc2F)CC1 | 0 | -3 | 7 | 0 | -7
CCN(CC)CCn1c(=N)n(CC(O)COc2ccccc2C)c2ccccc21 (stereo unspecified) | 10 | -5 | 6 | 1 | -30
Cc1nc2cccnc2n1-c1cccc(C(=O)N2CCN(c3cccc(Cl)c3)CC2)c1 | -4 | -4 | 5 | -1 | -32*
Cc1cc(NC(=S)N(CCCN2CCN(C)CC2)Cc2ccco2)ccc1Cl | -7 | 0 | 9 | 0 | -31*
Cc1ccccc1OCc1nnc(SCc2cc(=O)c3ccc(C)c(C)c3[nH]2)n1C | 1 | -3 | 0 | -1 | 10
